Assay results published in PubChem BioAssay AID687001 (Broad Institute, 2013).
Entries with a potency or affinity are not part of this list.

The molecules below were run against Protein S100-A4 (Homo sapiens) (UniProt P26447) (assay: S100A4-myosin IIA binding inhibitor potency, dose response, biochemical, fluorescence polarization, cherry-picked hits (AID 687001;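 also: 0% = DMSO neutral control wells and -100% = TFP positive control wells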)). Conditions: FP, S100A4/TAMRA-myosin IIA peptide binding; series mostly up to 11 µM; activity change, negative = inhibition: at the top concentration;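 active = signal-lowering compounds whose fitted half-maximal concentration is at or below twice the top tested dose in every run; inconclusive = runs disagree, flat 30 to 70% inhibition, or poor curve fit; inactive = the rest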.
Chain of Protein S100-A4 (Homo sapiens) (P26447 whole entry, looked up): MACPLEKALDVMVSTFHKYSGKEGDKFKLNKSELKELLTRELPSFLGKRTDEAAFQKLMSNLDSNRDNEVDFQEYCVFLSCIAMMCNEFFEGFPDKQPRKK

Activity change, negative = inhibition, inactive:
O=[N+]([O-])c1ccccc1CN1CCN(S(=O)(=O)Cc2ccccc2)CC1 2.44%
C[C@@H]1CN([C@H](C)CO)C(=O)c2cc(NS(=O)(=O)c3ccc(Cl)cc3)ccc2O[C@@H](C)CCCCO[C@H]1CN(C)Cc1ccc(Cl)c(Cl)c1 12.6%
Cn1c(CC(=O)NNC(=O)c2ccc(F)cc2F)nc2ccccc21 -2.58%
Cn1c(=O)oc2cc(S(=O)(=O)NCc3ccc(Cl)cc3)ccc21 -0.477%
O=C(C[C@H]1CC[C@H](NS(=O)(=O)c2cccc(F)c2)[C@@H](CO)O1)NCc1ccc2c(c1)OCO2 4.88%
O=C(CC1C[C@H](C(=O)N2CCCCC2)[C@@]2(CCc3ccccc3)c3[nH]c4ccccc4c3CCN2C1=O)NCCC1=CCCCC1 (some centres undefined) -5.01%
CO[C@H]1CN(C)C(=O)c2cc(NC(C)=O)ccc2OC[C@H](C)N(Cc2ccccn2)C[C@H]1C -0.609%
CCCCNC(=O)CNC(=S)N(CCCN1CCOCC1)Cc1cccs1 -2.25%
O=C(Nc1ccccc1F)N[C@H]1CC[C@H](CCNC(=O)C2CCCCC2)O[C@H]1CO 0.987%
Cc1nn(-c2ccccc2)c(N)c1N=O 1.54%
CC(C)(C)C1CCSC2=NCCC[C@]2(c2ccccc2)C1 (some centres undefined) 1.02%
CO[C@@H]1CN(C)C(=O)c2ccc(NC(C)=O)cc2OC[C@H](C)N(Cc2cc(F)ccc2F)C[C@@H]1C -0.038%
COc1ccc(OC)c(S(=O)(=O)NCC(c2ccco2)N2CCc3ccccc32)c1 (centres undefined) -4.99%
CCOc1cc(/C=N/NC(=O)c2ccc(N(C)S(=O)(=O)c3ccccc3)cc2)ccc1OC -6.58%
O=C(C[C@@H]1CC[C@@H]2[C@H](COC[C@H](O)CN2C(=O)c2cccnc2)O1)NCc1ccc(Cl)cc1 92.5% [at 5.6 µM]
CO[C@H]1CN(C)C(=O)c2cc(NC(=O)Nc3ccc4c(c3)OCO4)ccc2OC[C@@H](C)NC[C@@H]1C 1.91%
CCOC(=O)[C@]12CCCC=C1N(Cc1cccc3ccccc13)C(=O)[C@H](CC(=O)NCCCN1CCCC1=O)C2 -4.19%
CN(CC(=O)Nc1cccc(F)c1)C(=O)c1cccc(S(=O)(=O)N2CCN(Cc3ccccc3)CC2)c1 1.73%
COc1ccc(NC(=O)c2ccccc2OCc2c(C)noc2C)cc1OC 2.52%
CC(C(=O)NC1CCCCC1)N1C(=O)c2cccc3cccc1c23 (centres undefined) -1.77%
COC(=O)CCC(C)C1CCC2C3CCC4CC(O)CCC4(C)C3=CC(=O)C12C (centres undefined) -0.405%
CO[C@H]1CN(C)C(=O)c2ccc(NC(=O)NC(C)C)cc2OC[C@@H](C)N(C(=O)NC(C)C)C[C@H]1C 2.91%
COc1cccc(C2c3[nH]c4ccccc4c3C[C@H]3C(=O)N(C)CC(=O)N23)c1 (some centres undefined) -3.55%
COc1ccc(CNC(=O)CNC(=O)[C@@H]2Cc3ccccc3CN2)cc1 -1.67%
COc1ccccc1CNc1nc(C)c(C(C)=O)s1 -3.39%
O=C(CSc1nnc(NC(=O)C2CC2)s1)NCc1ccccc1Cl -2.66%
COc1cccc(NC(=O)N(C)C[C@@H]2OCc3ccccc3-c3c(n(C)c4ccccc34)C(=O)N([C@@H](C)CO)C[C@@H]2C)c1 3.35%
CCCCn1c(O)c(/C=C2\C=Nc3ccccc32)c(=O)[nH]c1=O 19%
CO[C@@H]1CN(C)C(=O)c2cc(NC(C)=O)ccc2OC[C@H](C)N(Cc2cncnc2)C[C@H]1C -1.37%
CCCN1CCN(CCCNC(=O)C(CC)n2nc(C)c3sc4ccccc4c3c2=O)CC1 (centres undefined) 5.91%
COc1ccc(NC(=O)CN(C)C(=O)c2ccc(N3CCCC3)c([N+](=O)[O-])c2)cc1 0.18%
CC(=O)Cc1cc2cc([N+](=O)[O-])ccc2oc1=O -1.55%
S=c1[nH]c(-c2ccccc2)cn1-c1ccccc1 -5.04%
C[C@H]1CN([C@@H](C)CO)C(=O)c2cc(NC(=O)CCCCCC(=O)Nc3ccccc3N)ccc2O[C@H]1CN(C)S(=O)(=O)c1cccs1 7.67%
C[C@@H]1CN([C@H](C)CO)C(=O)CCCn2nncc2CO[C@@H]1CN(C)S(=O)(=O)c1ccc2ccccc2c1 -2.22%
COCC#Cc1cnc2c(c1)C(=O)N([C@H](C)CO)C[C@H](C)[C@H](CN(C)C(=O)C1CCC1)O2 10%
CCCNC(=O)[C@@H]1[C@@H](CO)[C@@H]2Cn3c(cccc3=O)[C@@H]2N1C(=O)C1CCC1 2.72%
CC(NC(=O)c1ccc(N2CCCC2)c([N+](=O)[O-])c1)c1ccc(S(N)(=O)=O)cc1 (centres undefined) -3.17%
CC=Cc1ccc2n(c1=O)C[C@@H]1N[C@H]2[C@H](C(=O)NC2CCCCC2)[C@H]1CO (mixture of isomers) -2.91%
